Drawing on PubChem BioAssay (NCI), this text covers growth for 20 molecules.

Structures are written as SMILES. This is part of a sample that, as a whole, favours compounds with a hit. Of some 83,000 tested, about 20% had one in any assay.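 The endpoint reported here, percent growth, reads 100 for growth as untreated, 0 for no net growth and -100 for all cells dead.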 Values without a mark were called inactive. Activity calls are given as the source filed them. Rule for the calls: active = growth percent below 10; inactive = the rest.

Among the test systems are SR leukemia; RPMI-8226 leukemia; OVCAR-8 ovarian; OVCAR-5 ovarian; OVCAR-4 ovarian; SK-OV-3 ovarian; IGROV1 ovarian; OVCAR-3 ovarian; HS 578T breast; NCI/ADR-RES ovarian.
Assay in all cases: NCI-60 one-dose screen, 48 h (100 = growth as untreated, 0 = no growth, -100 = all killed)
Common to all, as to settings: 10 µM unless noted

Consider `C/C(Cc1ccc(Cl)cc1)=C(\c1ccc(O)cc1)c1ccc(Cl)cc1`, for which the growth with SR leukemia is 80.5%; in the assay on RPMI-8226 leukemia, 72.5%; with OVCAR-8 ovarian, 104%; with OVCAR-5 ovarian, 92.5%; in the assay on OVCAR-4 ovarian, 89.3%; in the assay with SK-OV-3 ovarian it was 112%. Further, the growth was 96.8% in the assay on IGROV1 ovarian, 103% in the assay on OVCAR-3 ovarian, 99.6% with HS 578T breast and 100% in the assay on NCI/ADR-RES ovarian.
`CCCCNC(=O)CC1=C(C)/C(=C/c2[nH]c(-c3ccc[nH]3)cc2OC)N=C1C`: the growth in the assay on SR leukemia is -16.8% (active); in the assay with RPMI-8226 leukemia, 39.2%; with OVCAR-8 ovarian, 20.5%; with OVCAR-5 ovarian, 50.2%; in the assay with OVCAR-4 ovarian, 39.7%; with SK-OV-3 ovarian, 51.7%. For the same molecule, the growth is 49.2% in the assay with IGROV1 ovarian, 24.4% in the assay on OVCAR-3 ovarian, 43.1% in the assay with HS 578T breast and 30.1% with NCI/ADR-RES ovarian.
For `COc1ccc2cc1Oc1ccc(cc1)C[C@H]1c3c(cc4c(c3Oc3cc5c(cc3OC)CCN(C)[C@@H]5C2)OCO4)CCN1C`, the growth is -17.3% (active) in the assay with SR leukemia; 48% in the assay on RPMI-8226 leukemia; 43.9% in the assay on OVCAR-8 ovarian; 90.2% in the assay with OVCAR-5 ovarian; 64.8% in the assay with OVCAR-4 ovarian; 110% in the assay on SK-OV-3 ovarian. For the same molecule, the growth in the assay on IGROV1 ovarian is 44.3%; in the assay on OVCAR-3 ovarian it was 49.5%; in the assay on HS 578T breast it was -6.41% (active); in the assay on NCI/ADR-RES ovarian, 76.2%.
On to `C=C1C(=O)O[C@H]2[C@H]1CC/C(COC(=O)C(=O)c1cn(C)c3ccc(Cl)cc13)=C\CC[C@@]1(C)O[C@@H]21`, for which the growth with SR leukemia is 2.71% (active); with RPMI-8226 leukemia it was -33.7% (active); in the assay with OVCAR-8 ovarian it was -23.9% (active); in the assay with OVCAR-5 ovarian, -47.6% (active); in the assay with OVCAR-4 ovarian, -61.2% (active); in the assay with SK-OV-3 ovarian it was -35.4% (active). The growth in the assay on IGROV1 ovarian was -72.1% (active); with OVCAR-3 ovarian, -86.3% (active); with HS 578T breast, -16.9% (active); in the assay with NCI/ADR-RES ovarian, -3.58% (active).
As to `CCOC(=O)c1c(C(=O)c2cn(C)c3ccc(Br)cc23)c(-c2cn(C)c3ccc(Br)cc23)n(NC(=O)OC(C)(C)C)c1C`, the growth with SR leukemia is 89.1% [100 µM]; in the assay on RPMI-8226 leukemia it was 69.2% [100 µM]; in the assay on OVCAR-8 ovarian, 71.8% [100 µM]; in the assay on OVCAR-5 ovarian, 92.3% [100 µM]; in the assay with OVCAR-4 ovarian, 105% [100 µM]; with SK-OV-3 ovarian it was 54.8% [100 µM]. The growth was 70.7% [100 µM] with IGROV1 ovarian, 88.5% [100 µM] in the assay on OVCAR-3 ovarian, 46.8% [100 µM] in the assay with HS 578T breast and 85.4% [100 µM] with NCI/ADR-RES ovarian.
As to `O=C1/C(=C/c2cn(-c3ccccc3)nc2-c2ccccc2)SC(=S)N1C1CCCCC1`, the growth in the assay with SR leukemia was 106%; in the assay on RPMI-8226 leukemia, 114%; in the assay with OVCAR-8 ovarian, 103%; in the assay with OVCAR-5 ovarian, 108%; in the assay with OVCAR-4 ovarian, 97.6%; in the assay with SK-OV-3 ovarian it was 108%. Also, the growth with IGROV1 ovarian was 103%; in the assay on OVCAR-3 ovarian it was 117%; in the assay on HS 578T breast, 103%; in the assay on NCI/ADR-RES ovarian, 102%.
As for `CSc1nc(N)c(NS(=O)(=O)c2ccc(C(C)=O)cc2)c(=O)[nH]1`, the growth was 119% with SR leukemia; 110% with RPMI-8226 leukemia; 107% with OVCAR-8 ovarian; 104% in the assay on OVCAR-5 ovarian; 117% with OVCAR-4 ovarian; 117% in the assay with SK-OV-3 ovarian. Further, the growth is 106% in the assay with IGROV1 ovarian, 105% with OVCAR-3 ovarian, 105% in the assay with HS 578T breast and 96.8% with NCI/ADR-RES ovarian.
As for `CCOc1ccc(NC(=O)CSc2oc(-c3ccccc3)nc2S(=O)(=O)c2ccc(C)cc2)cc1`, the growth in the assay with SR leukemia is 41.3%; in the assay on RPMI-8226 leukemia it was 71.3%; in the assay on OVCAR-8 ovarian, 40.2%; with OVCAR-5 ovarian, 101%; in the assay on OVCAR-4 ovarian it was 51.1%; with SK-OV-3 ovarian, 83.3%. Also, the growth in the assay on IGROV1 ovarian was 95%; in the assay on OVCAR-3 ovarian it was 56.8%; in the assay on HS 578T breast, 59.9%; with NCI/ADR-RES ovarian, 58.9%.
For `C#Cc1c2c(c(OC)c3c1OCO3)[C@H]([C@H]1OC(=O)c3c1ccc(OC)c3OC)N(C)CC2`, the growth was 9.19% (active) in the assay on SR leukemia; 100% in the assay with RPMI-8226 leukemia; 95.2% in the assay on OVCAR-8 ovarian; 101% with OVCAR-5 ovarian; 92.7% in the assay on OVCAR-4 ovarian; 89.5% in the assay with SK-OV-3 ovarian. The growth was 82.5% with IGROV1 ovarian, 87.1% with OVCAR-3 ovarian, 99.1% in the assay on HS 578T breast and 59.6% in the assay on NCI/ADR-RES ovarian.
With `COc1cc2c(cc1OCCCN1CCN(CCCOc3cc4c(cc3OC)C(=O)N3CCC[C@H]3C=N4)CC1)C=CC(C)(C)O2`, the growth with SR leukemia is -58.3% (active); with RPMI-8226 leukemia, -8.49% (active); in the assay with OVCAR-8 ovarian, -56.7% (active); with OVCAR-5 ovarian, -80.7% (active); in the assay with OVCAR-4 ovarian it was -71.2% (active); in the assay on SK-OV-3 ovarian, -83.9% (active). In addition, the growth in the assay with IGROV1 ovarian was -89.1% (active); with OVCAR-3 ovarian, -75.6% (active); with HS 578T breast, -77.9% (active); in the assay on NCI/ADR-RES ovarian it was 32.6%.
For `COc1cc(OC)c(/C=C/C(=O)c2c(OC)cccc2OC)c(OC)c1`, the growth in the assay on SR leukemia is 23.3%; with RPMI-8226 leukemia, 16.7%; with OVCAR-8 ovarian it was 24.2%; in the assay with OVCAR-5 ovarian, 4.82% (active); with OVCAR-4 ovarian it was 68.4%; with SK-OV-3 ovarian, 21.7%. Besides, the growth in the assay on IGROV1 ovarian is -1.35% (active); in the assay on OVCAR-3 ovarian, -42.2% (active); in the assay with HS 578T breast it was 88.7%; in the assay on NCI/ADR-RES ovarian, -22.1% (active).
In the case of `CCCCCCCC[C@@H]1N[C@@H](C(=O)OC)Cc2c1[nH]c1ccccc21`, the growth is 107% with SR leukemia; 95.4% in the assay on RPMI-8226 leukemia; 98.6% in the assay with OVCAR-8 ovarian; 89% in the assay on OVCAR-5 ovarian; 91.9% with OVCAR-4 ovarian; 101% in the assay on SK-OV-3 ovarian. Besides, the growth with IGROV1 ovarian is 82.9%; with OVCAR-3 ovarian, 101%; in the assay with HS 578T breast, 91.7%; with NCI/ADR-RES ovarian it was 86.5%.
Turning to `COc1ccc(C(C)=O)cc1S(=O)(=O)Nc1c(N)nc(SC)[nH]c1=O`, the growth with SR leukemia is 103%; in the assay on RPMI-8226 leukemia, 96.6%; with OVCAR-8 ovarian, 105%; in the assay with OVCAR-5 ovarian it was 104%; in the assay with OVCAR-4 ovarian, 108%; in the assay on SK-OV-3 ovarian, 124%. Besides, the growth in the assay with IGROV1 ovarian was 102%; in the assay on OVCAR-3 ovarian, 103%; in the assay on HS 578T breast, 96.9%; in the assay on NCI/ADR-RES ovarian it was 103%.
Regarding `CCCc1c(OC(=O)c2ccccc2)nc2[nH]c(=O)sc2c1C`, the growth was 115% in the assay on SR leukemia; 103% in the assay with RPMI-8226 leukemia; 102% with OVCAR-8 ovarian; 98.8% in the assay with OVCAR-5 ovarian; 114% in the assay on OVCAR-4 ovarian; 95.8% in the assay on SK-OV-3 ovarian. Moreover, the growth with IGROV1 ovarian is 101%; in the assay on OVCAR-3 ovarian it was 103%; in the assay with HS 578T breast, 99.9%; in the assay on NCI/ADR-RES ovarian, 97.9%.
Consider `C=C1CC[C@@H]2[C@](C)(COC(C)=O)[C@H](OC(C)=O)CC[C@@]2(C)[C@@H]1CC(Nc1ccc(S(=O)(=O)Nc2ncccn2)cc1)C1=CCOC1=O` (stereo not given in full), for which the growth in the assay with SR leukemia is -4.43% (active); in the assay on RPMI-8226 leukemia it was -12.7% (active); in the assay with OVCAR-8 ovarian it was 3.81% (active); with OVCAR-5 ovarian, -1.98% (active); in the assay on OVCAR-4 ovarian, 42.7%; in the assay on SK-OV-3 ovarian it was 84.7%. Moreover, the growth was 7.21% (active) with IGROV1 ovarian, -80.6% (active) in the assay with OVCAR-3 ovarian, 51.2% in the assay on HS 578T breast and 16.1% in the assay on NCI/ADR-RES ovarian.
With `CC(C)Cn1cnc2c(=O)[nH]c(N)nc21`, the growth in the assay with SR leukemia is 90.3%; in the assay with RPMI-8226 leukemia, 104%; in the assay on OVCAR-8 ovarian, 97%; with OVCAR-5 ovarian, 110%; in the assay with OVCAR-4 ovarian, 103%; in the assay on SK-OV-3 ovarian it was 78%. The growth in the assay with IGROV1 ovarian is 104%; in the assay with OVCAR-3 ovarian it was 109%; in the assay with HS 578T breast it was 106%; in the assay with NCI/ADR-RES ovarian, 105%.
Consider `O=S(=O)(NCCNc1nccc(-c2c(-c3ccc(F)c(O)c3)nc3sccn23)n1)c1ccc(O)cc1`, for which the growth in the assay with SR leukemia is 38.4%; in the assay with RPMI-8226 leukemia, 17.9%; in the assay with OVCAR-8 ovarian, 32.8%; in the assay with OVCAR-5 ovarian, 104%; in the assay with OVCAR-4 ovarian, 34.1%; with SK-OV-3 ovarian, 53.7%. For the same molecule, the growth was 36.1% in the assay with IGROV1 ovarian, 57.4% in the assay with OVCAR-3 ovarian, 64.1% in the assay with HS 578T breast and 39.6% with NCI/ADR-RES ovarian.
For `N#Cc1nc(-c2ccc(F)cc2)oc1S(=O)(=O)N1CCCCC1`, the growth with SR leukemia is 1.55% (active); in the assay with RPMI-8226 leukemia it was 49.4%; in the assay with OVCAR-8 ovarian it was 58.3%; in the assay with OVCAR-5 ovarian, 95.9%; with OVCAR-4 ovarian, 57.4%; with SK-OV-3 ovarian it was 104%. Also, the growth was 59.6% in the assay with IGROV1 ovarian, -54.5% (active) with OVCAR-3 ovarian, 95.6% with HS 578T breast and 97.7% in the assay with NCI/ADR-RES ovarian.
For the molecule `CCC1=C[C@@H]2C[C@]3(C(=O)OC)c4[nH]c5ccccc5c4CC[N@+](CC(=O)Nc4cc5c(cc4OC)N(C)[C@H]4[C@@](O)(C(=O)OC)[C@H](OC(C)=O)[C@]6(CC)C=CCN7CC[C@]54[C@@H]76)(C2)[C@H]13`, the growth with SR leukemia was 99.4%; in the assay on RPMI-8226 leukemia, 105%; with OVCAR-8 ovarian it was 102%; with OVCAR-5 ovarian, 109%; in the assay on OVCAR-4 ovarian it was 104%; with SK-OV-3 ovarian, 105%. The growth with IGROV1 ovarian is 104%; in the assay on OVCAR-3 ovarian it was 109%; in the assay with HS 578T breast it was 99.4%; in the assay with NCI/ADR-RES ovarian, 106%.
For the molecule `CCOC(=O)Cc1cnc(N/N=C(\C)c2cc3ccccc3o2)s1`, the growth with SR leukemia is 106%; in the assay with RPMI-8226 leukemia, 98.6%; in the assay on OVCAR-8 ovarian, 94%; in the assay on OVCAR-5 ovarian, 99.7%; with OVCAR-4 ovarian, 93.5%; with SK-OV-3 ovarian it was 92.1%. In addition, the growth in the assay with IGROV1 ovarian is 87.4%; in the assay with OVCAR-3 ovarian, 107%; in the assay with HS 578T breast it was 100%; in the assay with NCI/ADR-RES ovarian, 103%.
